Assay results published in PubChem BioAssay AID624300 (Southern Research Specialized Biocontainment Screening …, 2012).
The campaign covered roughly 2,400 compounds. About 360 (15%) were called active.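 Rule for the calls: active = viability falls under 70% at one or more tested concentrations, taken as toxicity; inactive = viability stays over 70% at every dose.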 These entries were drawn from the full list. Entries that show only a call come without a potency. Potency and affinity values are given separately.

test: HeLa cell cytotoxicity, dose response, cytotoxicity control for MgcRacGAP inhibitor project (AID 624300); details: CellTiter-Glo luminescence, 24 h; series mostly up to 100 µM

| SMILES | outcome |
| --- | --- |
| Cc1cc(C)cc(NC(=O)C(NCCN2CCOCC2)c2ccccc2)c1 (centres undefined) | inactive |
| CN=c1scc(C)n1/N=C/c1cc(Br)c(O)c(OC)c1 | inactive |
| O=c1oc2cc(O)ccc2c2oc3cc(O)ccc3c12 | inactive |
| CN(C)/C=C/c1oc2ccc(O)cc2c1[N+](=O)[O-] | inactive |
| Cc1cc(O)ccc1N/C=C1\CCCC1=O | inactive |
| CC(C)COc1ccc(N)cc1OCC(C)C | inactive |
| Nc1cc2c([N+](=O)[O-])cccc2o1 | inactive |
| COc1cc(Sc2ccc(C)cc2)c(OC)cc1N | inactive |
| COc1ccc(NCCC(O)c2ccc(Cl)cc2)cc1 (centres undefined) | inactive |
| COc1ccc(NC2CCCN(C(=O)COc3ccc(C(C)=O)cc3)C2)cc1 (centres undefined) | inactive |
| S=c1[nH]nc(-c2ccncc2)n1/N=C/c1ccccc1 | inactive |
| COc1ccc(N2CCN(C(=O)c3ccc(Br)o3)CC2)cc1 | inactive |
| O=[N+]([O-])c1ccc(C2CC(c3ccccc3)=Nc3ccccc3S2)cc1 (centres undefined) | inactive |
| CCOC1=C/C(=C/c2c(N)n3nc(S(=O)(=O)CC)sc3nc2=O)C=CC1=O | inactive |
| COc1ccc(OC(=O)c2cc(S(=O)(=O)N3CCCC3)ccc2Cl)cc1 | inactive |
| O=C(Cn1c(C(=O)NCC2CCCO2)cc2sccc21)c1ccccc1 (centres undefined) | inactive |
| CCOc1cc(/C=N\NC(=O)CC(=O)NCCc2ccccc2)ccc1O | inactive |
| CS(=O)(=O)c1ccc2c(c1)sc1nc(=O)c(/C=C3/C=CC(=O)C(O)=C3)c(N)n12 | inactive |
| CCCCN(C)C(=O)C1CCN(Cc2ccc(OCc3ccccc3)cc2)CC1 | inactive |
| C#CCOc1ccccc1CNC1CCN(Cc2ccccc2)CC1 | inactive |
| COc1ccc(NCC(O)COc2ccc(C(C)(C)C)cc2)cc1 (centres undefined) | inactive |
| O=C(NCCNCC(O)COc1ccc(O)cc1)N1CCOCC1 (centres undefined) | inactive |
| O=C(Cc1coc2cc(O)ccc12)NNC(=O)c1ccc(Br)s1 | inactive |

| SMILES | outcome |
| --- | --- |
| CCc1ccc(CNc2ccc(N3CCN(C(C)=O)CC3)cc2)cc1 | inactive |
| COc1cc(N=Nc2ccc(C)cc2S(N)(=O)=O)c(C)cc1N | inactive |
| COc1cc(/C=N/NC(=O)CCNC(=O)c2ccccc2Cl)ccc1O | inactive |
| COc1cc(/C=C/C(=O)OCC(=O)Nc2ccc3c(c2)OCCO3)ccc1O | inactive |
| Oc1ccc(-c2csc(NCc3ccco3)n2)cc1 | inactive |
| CN(c1ccc(O)cc1)c1nc(-c2cccnc2)cs1 | inactive |
| COc1ccc(N)cc1NC(=O)CN1CCOCC1 | inactive |
| CC/C(=N\O)c1ccc(O)c(OC)c1 | inactive |
| CC(C(=O)N(C)Cc1ccccc1)N1CCN(C/C=C/c2ccccc2)CC1 (centres undefined) | inactive |
| COc1ccc(N2CCN(C(=O)CCCn3c(=O)c4cccn4c4cccnc43)CC2)cc1 | inactive |
| COc1cccc(CN2CCN(Cc3cc(OC)c(OC)c(OC)c3)CC2)c1OC | inactive |
| Oc1ccc(/C=N/Nc2nccnc2Cl)c(O)c1 | inactive |
| Nc1c(Cl)ncnc1N/N=C/c1ccc(O)cc1 | inactive |
| CCOc1cc(/C=N/Nc2ncnc(Cl)c2N)ccc1O | inactive |
| COc1cc(/C(C)=N/NC(=O)C(O)(c2ccccc2)c2ccccc2)ccc1O | inactive |
| Cc1nc(C/C(=N\N)c2ccc(O)cc2O)cs1 | inactive |
| O=C1CC(SC(=S)C2CCCC2=O)C(=O)N1 (centres undefined) | inactive |
| CC(CN1CCN(Cc2ccccc2)CC1)c1ccccc1 (centres undefined) | inactive |
| Cc1ccc(SCCN2CCN(Cc3ccccc3)CC2)cc1 | inactive |
| CC(=O)c1c(Nc2ccc3c(c2)OCCO3)oc(C)cc1=O | inactive |
| CC(=O)N1CCN(c2ccc(N)cc2)CC1 | inactive |
| Oc1ccc(/C=N/n2cc(-c3ccccc3)[nH]c2=S)cc1 | inactive |
| Nc1ccc(C(=O)N/N=C/c2ccc(N3CCOCC3)s2)cc1 | inactive |

| SMILES | outcome |
| --- | --- |
| CN(c1ccccc1)c1ccc(/C=N/N2CCOCC2)cc1 | inactive |
| Oc1ccc(-c2csc(Nc3cccnc3)n2)cc1 | inactive |
| Oc1ccc(-c2csc(Nc3ncccn3)n2)cc1 | inactive |
| C#CCOCCOCCOCCNc1nc(N2CCN(C(=O)[C@H](CCCCN)n3cc([C@@H](N)C(C)CC)nn3)CC2)nc(N2CCN(C(=O)[C@H](CCCCN)n3cc([C@@H](N)CC(C)C)nn3)CC2)n1 (some centres undefined) | inactive |
| Cc1ccc(N2CC(C(=O)Nc3ccc(N(C)C)cc3)CC2=O)cc1C (centres undefined) | inactive |
| O=C(O)c1ccc(S(=O)(=O)c2ccc3c(c2)C(=O)N(NC(=O)c2cccnc2)C3=O)cc1 | inactive |
| O=C(O)c1cccc2cccc(-c3c4ccc(=O)c(O)c-4oc4c(O)c(O)ccc34)c12 | inactive |
| Cc1cc(=O)oc2c(O)c(O)ccc12 | inactive |
| CC(C(=O)NCC(=O)Nc1ccc(F)c(F)c1F)N1CCN(c2ccc(O)cc2)CC1 (centres undefined) | inactive |
| Cc1cc(C(=O)c2cnc(/N=C/N(C)C)s2)cc(C)c1O | inactive |
| COc1cc(/C=N/NC(=O)C(=O)N2CCCC2)ccc1O | inactive |
| Oc1ccc(Br)cc1C=Nc1ccc2[nH]ncc2c1 | inactive |
| Oc1ccccc1/C=N/n1c(-c2ccccc2)n[nH]c1=S | inactive |
| O=[N+]([O-])c1cccc(/C=N/n2c(-c3cccnc3)n[nH]c2=S)c1 | inactive |
| CCN(c1ccccc1)S(=O)(=O)c1ccc(OC)c(NC(=O)CNCCc2ccccc2)c1 | inactive |
| CCOC(=O)CCNC(C)C1COc2ccccc2O1 (centres undefined) | inactive |
| O=C(COC(=O)c1c2c(nc3ccccc13)/C(=C/c1ccco1)CC2)NC1CCCC1 | inactive |
| CC(C)c1ccc(NC(=O)CNCC(c2ccccc2)N(C)C)cc1 (centres undefined) | inactive |
| COC(C(=O)N/N=C(\C)CC(=O)Nc1ccc(N(C)C)cc1)c1ccccc1 (centres undefined) | inactive |
| COc1cc(N=Nc2c(C)n(C)n(-c3ccccc3)c2=O)ccc1N | inactive |
| Oc1ccc(/C=N/N=C/c2ccc(O)cc2)cc1 | inactive |
| COc1cccc(OC)c1OCCCCN1CCCC1 | inactive |
| Cc1cccn2c(NCc3ccc4c(c3)OCO4)c(-c3ccc(O)cc3)nc12 | inactive |

| SMILES | outcome |
| --- | --- |
| C/C(CC(=O)Nc1ccc(N(C)C)cc1)=N\NC(=O)c1ccc([N+](=O)[O-])cc1Cl | inactive |
| Cc1cc(/C=C(\C#N)C(=O)N2CCCCC2)cc(C)c1O | inactive |
| COc1ccc(N2C(=O)CC(Nc3ccc(N4CCOCC4)cc3)C2=O)c(OC)c1 (centres undefined) | inactive |
| CN1C=CC(=CC=C2C=CC(=O)C=C2)C=C1 | inactive |
| COc1cc(/C=C/C(=O)OC(C)C(=O)Nc2c(C)n(C)n(-c3ccccc3)c2=O)ccc1O (centres undefined) | inactive |
| COc1cc(/C=N/NC(=O)c2nnn(-c3nonc3N)c2C(C)C)ccc1O | inactive |
| CCN1CCN(CCOc2ccc(Br)cc2C)CC1 | inactive |
| COc1ccccc1-c1cn[nH]c1-c1ccc(O)cc1O | inactive |
| COc1ccc(-c2cn[nH]c2-c2ccc(O)cc2O)cc1 | inactive |
| CN1CCN(Cc2coc3c(Cl)cc(Cl)cc3c2=O)CC1 | inactive |
| CN1C(=O)C2C(c3ccc(N(C)C)cc3)=NN(Cc3ccccc3)C2C1=O (centres undefined) | inactive |
| CC(C(=O)Nc1ccc2c(c1)OCO2)N1CCN(C)CC1 (centres undefined) | inactive |
| CCN(CC)CCn1c2ccccc2c(=O)c2c(O)ccc(O)c21 | inactive |
| CCN(CC)CCCNCC(=O)Nc1cc(C)on1 | inactive |
| COc1ccc(-n2c(=O)c3c4c(sc3n3c(=S)[nH]nc23)CCCC4)cc1 | inactive |
| c1cc2c(cc1CNc1ccc(N3CCOCC3)cc1)OCO2 | inactive |
| COc1cc(/C=N/n2c(C3CCCCC3)n[nH]c2=S)ccc1O | inactive |
| CN1CCN(/N=C/c2nc(-c3ccc(Cl)cc3)n3ccccc23)CC1 | inactive |
| Oc1ccc(N2CCN(C(c3cccs3)c3nnnn3CCc3ccccc3)CC2)cc1 (centres undefined) | inactive |
| Cc1ccc(NC(=O)CCC(=O)N/N=C/c2ccc(O)cc2)cc1 | inactive |
| Cn1cccc1CC(=O)N/N=C/C=C/c1ccco1 | inactive |
| Cc1ccc(Nc2n[nH]c(=S)s2)c(C)c1 | inactive |
| O=C(CNC1CC1)Nc1cc(C(F)(F)F)ccc1Cl | inactive |

| SMILES | outcome |
| --- | --- |
| CCC1=NN2C(=N)/C(=C\c3ccc(SCc4ccco4)o3)C(=O)N=C2S1 | inactive |
| O=C(COc1ccccc1[N+](=O)[O-])N/N=C/c1ccc(O)cc1 | inactive |
| CCOc1cc(/C=N/NC(=O)c2ccccc2OCc2ccc(F)cc2)ccc1O | inactive |
| O=C(N/N=C/c1ccc(O)c(O)c1)c1cccc(S(=O)(=O)N2CCCCC2)c1 | inactive |
| CCOC(=O)Nc1ccc(OC(=O)Oc2ccc(NC(=O)OCC)cc2)cc1 | inactive |
| CC(=O)Nc1ccc(OC(=O)c2cc3ccccc3oc2=O)cc1 | inactive |
| C=CCc1cc(C=Nc2ccc(N3CCOCC3)cc2)cc(OCC)c1O | inactive |
| CCc1nnc(N/N=C/c2c(C)[nH]c3ccccc23)n1N | inactive |
| CCN1CCN(C(C)C(=O)NC2CCCCC2)CC1 (centres undefined) | inactive |
| C/C(=N\NC(=O)c1ccccc1F)c1ccc2c(c1)Nc1ccccc1S2 | inactive |
| C/C(=N/Nc1ccc(C(=O)O)cc1)c1ccc2c(c1)Nc1ccccc1S2 | inactive |
| N#CC1=C(S)N(c2ccccc2)C2(CCCCC2)NC1=O | inactive |
| CC1(C)O[C@@H]2[C@H](O1)[C@@H](COS(=O)(=O)O)O[C@H]2n1c(=S)[nH]c2c(=O)[nH]c(N)nc21 | inactive |
| Cc1c(N(C)C)nc2ccccc2c1N | inactive |
| O=C(O)CC1SC(=Nc2ccc(O)cc2)NC1=O (centres undefined) | inactive |
| COc1cc(/C=N/NC2=NCCCCC2)ccc1O | inactive |
| S=c1[nH]nc(Nc2ccccc2Cl)s1 | inactive |
| Cc1cc(/C=C2\SC(=S)NC2=O)c(C)[nH]1 | inactive |
| O=C1NC(=NCc2ccccc2)S/C1=C/c1ccc(O)cc1 | inactive |
| COc1cc(/C=C2\SC(=Nc3ccc(Cl)c(C(=O)O)c3)NC2=O)c(Br)c(Br)c1O | inactive |
| O=C1NC(=S)S/C1=C\C=C\c1ccc([N+](=O)[O-])o1 | inactive |
| CCOC(=O)C1CCN(Cc2cccc(Oc3ccccc3)c2)CC1 | inactive |
